The list is not random: actives were taken first. Their share in the collection is about 4%.
GRIN3A LBD mod: modulators (binders) of human NR3A ligand-binding domain | NR3A LBD differential scanning fluorimetry, Tm shift; 0% = protein alone, 100% = glycine-bound protein | Tm shift relative to glycine control, % at 25 µM | 2.5% of 340,000 active | AID 1259313;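 active = melting temperature shift of at least 10% of the positive control shift, at one fixed dose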
FAS-TE inh: inhibitors of human fatty acid synthase thioesterase domain | 0.67% of 360,000 active | AID 602261 | inhibition, % at 15 µM | recombinant FAS-TE, OMFH fluorogenic substrate, fluorescence endpoint | P49327;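 active = compounds whose normalised, plate-corrected inhibition of enzyme fluorescence in the single-dose primary screen is 50% or more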;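 also: 0% = DMSO with enzyme and 100% = substrate without enzyme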
ADAM10 inh: inhibits human ADAM10 | O14672 | recombinant ADAM10, EDANS/DABCYL FRET peptide cleavage, 3 h | inhibition, % at 7 µM | 0.62% of 370,000 active;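 active = inhibition above a per-campaign cutoff equal to the mean of compounds falling between control-based bounds plus 3 SD, cut at about 20% in these data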;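 also: 0% = DMSO wells while the 100% control is not disclosed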
ADAM17 inh: inhibitors of human ADAM17 | AID 720648 | P78536 | inhibition, % at 6.95 µM | recombinant ADAM17, EDANS/DABCYL FRET peptide cleavage | 0.83% of 370,000 active;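 active = inhibition above the mean of compounds lying between control limits plus 3 SD, set per campaign, cut at about 8.5% in these data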;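 also: 0% = DMSO-only wells as the low control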
Target sequence (P78536 215-824 limits assumed): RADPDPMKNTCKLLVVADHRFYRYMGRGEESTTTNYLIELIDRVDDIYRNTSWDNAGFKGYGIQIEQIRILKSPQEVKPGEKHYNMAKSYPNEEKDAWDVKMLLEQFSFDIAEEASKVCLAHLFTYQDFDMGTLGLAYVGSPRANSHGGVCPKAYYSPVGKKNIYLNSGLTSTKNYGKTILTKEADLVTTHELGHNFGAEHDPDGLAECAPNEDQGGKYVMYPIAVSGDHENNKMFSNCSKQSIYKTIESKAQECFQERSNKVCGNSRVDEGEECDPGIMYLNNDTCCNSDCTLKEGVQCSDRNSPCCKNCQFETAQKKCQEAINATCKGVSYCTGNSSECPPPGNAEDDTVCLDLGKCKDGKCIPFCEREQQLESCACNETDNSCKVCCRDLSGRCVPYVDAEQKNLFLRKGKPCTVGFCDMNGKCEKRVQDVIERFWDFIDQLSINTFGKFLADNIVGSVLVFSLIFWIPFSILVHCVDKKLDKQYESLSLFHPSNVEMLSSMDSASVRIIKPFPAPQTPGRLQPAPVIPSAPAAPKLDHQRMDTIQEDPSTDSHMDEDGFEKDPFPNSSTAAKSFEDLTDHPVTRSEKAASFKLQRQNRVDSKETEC
aDG glyco up: alpha-DG glycosylation activation; activation, % at 10 µM; 0.22% of 360,000 active; Pro5-aDG cells, alpha-DG glycosylation AlphaScreen (IIH6); 0% Pro5, 100% B10-LARGE cell signal;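 active = activation of at least 8% versus controls, or a plate z-score of at least 8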;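 also: Pro5 are CHO cells carrying HIG-tagged alpha-DG that lacks glycosylation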
Active calls of the source: *; i = inactive; nt = no result shown.

SMILES | GRIN3A LBD mod | FAS-TE inh | ADAM10 inh | ADAM17 inh | aDG glyco up
Cc1cc(NC(=O)CCN2C(=O)/C(=C\c3ccccc3Cl)SC2=S)no1 | -1 | 8 | 11 | 3 | 0
CC(C)=CCc1c(O)cc2c(=O)c3ccc(O)cc3oc2c1O | 25* | -30 | 8 | 4 | 0
O=C(NCC1CCN(Cc2ccc(F)cc2)CC1)Nc1cc(F)ccc1F | 10* | -4 | -2 | -1 | 0
CCOC(=O)C(=O)NC12CC3CC(CC(C3)C1)C2 | 11* | -10 | -4 | 0 | 0
O=C(Nc1cccc(C(F)(F)F)c1)C1Cc2c(-c3ccc(Cl)cc3)ccnc2O1 (configuration not stated) | nt | 30 | 16 | 7 | 1
CC(=O)Nc1cccc(NC(=O)CSc2nc(C)c(C)c(C)c2C#N)c1 | -1 | 5 | 2 | 0 | 0
c1ccc(CNc2nc(-c3cccs3)nc3ccccc23)cc1 | 24* | 44 | -4 | -1 | 1
Cc1c(C(=O)OCC2CCCO2)[nH]c2c1C(=O)CC(c1ccc(N(C)C)cc1)C2 (configuration not stated) | -4 | 2 | 21* | 4 | 0
Cc1ccc(C(=O)Nc2nc3ccc(S(C)(=O)=O)cc3s2)s1 | 6 | -6 | -22 | -4 | 0
Cc1ccc(C(=O)Nc2ccc(Nc3ccccc3)cc2)cc1Br | 25* | 36 | 12 | 8 | 0
Cc1ccc(-c2nnn(CC(=O)N(Cc3ccccc3)C(C(=O)NC(C)(C)C)c3ccncc3)n2)o1 (configuration not stated) | 14* | -3 | nt | nt | 0
Cc1[nH]n(-c2c(Cl)cc(Cl)cc2Cl)c(=O)c1C=Nc1ccc(S(=O)(=O)N2CCOCC2)cc1 | 11* | 7 | 9 | 1 | 0
CCN(CC)C(=O)N1CCN(C)CC1 | 0 | -3 | 3 | -2 | 0
NC(=O)CSc1nc2scc(-c3ccc(Cl)cc3)c2c(=O)n1Cc1ccccc1 | 13* | 9 | 1 | -1 | 0
CCOC(=O)c1c(N)sc(C(O)(C(F)(F)F)C(F)(F)F)c1-c1ccccc1 | -7 | 18 | 12 | 7 | 0
CC(NS(=O)(=O)c1ccc(Br)cc1)C(=O)NCc1ccco1 (configuration not stated) | 0 | -1 | 1 | 0 | 1
COc1cc(NS(C)(=O)=O)ccc1Nc1c2ccccc2nc2ccccc12 | -2 | 4 | i | -258 | 0
CC1(C)C(=O)Nc2ccccc2N1C(=O)Cn1ncc(Cl)c(Cl)c1=O | -1 | -1 | -3 | -4 | 0
COc1ccc(NC(=O)C(NC(=O)Cc2cccs2)c2ccc(C)cc2)cc1 (configuration not stated) | 0 | -9 | 2 | 1 | 0
O=C(N/N=C/c1c[nH]c2ccccc12)c1cccs1 | 23* | 14 | -4 | -2 | 0
CC1CCN(S(=O)(=O)c2ccc(C(=O)Nc3ncccc3O)cc2)CC1 | 2 | -9 | 2 | -3 | 0
c1cnc(-c2noc(CN3CCN(C4CCCC4)CC3)n2)cn1 | 1 | -6 | -3 | 2 | 0
Cc1cccc(NC(=O)CSc2nsc(SCC(=O)Nc3cccc(C)c3)c2C#N)c1 | 14* | 31 | 0 | -7 | 0
c1ccc(CCNc2ncnc3ccccc23)cc1 | 1 | 1 | -1 | 0 | 8.7*
O=C(CNc1cccc(S(=O)(=O)N2CCCC2)c1)Nc1ccc(C(F)(F)F)cc1 | -1 | 14 | 11 | 6 | 3
SMILES | GRIN3A LBD mod | FAS-TE inh | ADAM10 inh | ADAM17 inh | aDG glyco up
O=c1[nH]c(NNC(=S)NCc2ccccc2)nc2c1C1(CCCCC1)Cc1ccccc1-2 | 26* | -5 | -13 | -5 | 0
Cc1ccc(C)c(NC(=S)NCCSc2ccc(Cl)cc2)c1 | -5 | 39 | 11 | 6 | 0
Nc1cc(N)nc(SCC(=O)c2ccc3c(c2)NC(=O)CO3)n1 | 153* | -6 | -3 | 0 | 0
O=C(CCCOc1ccccc1)N1CCN(S(=O)(=O)c2ccc(Cl)cc2)CC1 | 2 | 27 | -3 | -1 | 0
O=C(Nc1ccc(F)cc1)c1ccccc1 | 16* | -6 | 2 | 1 | 0
CN/C=C1\C(=O)C(C)(C)Oc2ccc3ccc(=O)oc3c21 | 0 | -1 | -13 | -7 | 0
CCOC(=O)C1=C(C)NC(=O)NC1c1cc(Br)c(O)c(OC)c1 (configuration not stated) | 0 | -3 | -2 | -5 | 0
Cn1c(=O)c2c(nc(CN3CCN(Cc4ccccc4)CC3)n2Cc2ccc(F)cc2)n(C)c1=O | -1 | 19 | 3 | 1 | -1
O=C(Nc1cc(C(F)(F)F)ccc1Cl)C(Sc1nnc(-c2cccs2)o1)c1ccccc1 (configuration not stated) | 3 | 3 | 7 | 3 | 0
COc1cc2c(cc1NC(=O)CN1C(=O)NC3(CCc4ccccc43)C1=O)oc1ccccc12 (configuration not stated) | 2 | 55* | -6 | 6 | 0
COc1cccc(CNC(=O)[C@@H]2CCCN2C(=O)[C@H]2CCCCN2C(=O)c2cccc(OC)c2)c1 | nt | -8 | -11 | -6 | 0
O=C(CN1C(=O)NC2(CCOc3ccccc32)C1=O)c1ccc(Cl)s1 (configuration not stated) | -10 | 6 | -15 | -2 | 0
COc1cc(/C=N/NC(=O)c2cc3c(ccc4ccccc43)o2)cc(OC)c1O | nt | 4 | -59 | -25 | -1
CC(=O)Nc1ccc(Nc2cc(C)nc3c(-c4ccc(Cl)cc4)cnn23)cc1 | 30* | -15 | -19 | -9 | 3
S=C(NCCSCc1ccccc1Cl)Nc1ccccc1 | 7 | 18 | 4 | -1 | 1
O=C(Nc1cc([N+](=O)[O-])ccc1O)c1cccc(C(=O)Nc2cc([N+](=O)[O-])ccc2O)c1 | 25* | 10 | 1 | -3 | 0
COc1ccc(C)cc1NC(=O)C1CCCN(S(=O)(=O)c2ccc3[nH]c(=O)ccc3c2)C1 (configuration not stated) | 15* | 1 | -2 | -3 | 0
CCS(CC)=NS(=O)(=O)c1ccc(NC(C)=O)cc1 | 0 | -10 | 7 | 1 | 0
CCN1CCc2c(sc(NC(=O)c3ccc4ccccc4c3)c2C(N)=O)C1 | nt | -1 | -33 | -3 | 3
Oc1ccc(/C=N/Nc2ccnc3cc(Cl)ccc23)cc1O | 21* | -32 | -12 | -10 | 0
Cc1ccc(C(=O)Nc2ccc(S(=O)(=O)N3CCOCC3)cc2)cc1Br | 34* | 37 | -4 | -2 | 0
O=C(Nc1ccccc1C(=O)O)c1cc(S(=O)(=O)NCc2ccccc2)ccc1Cl | -12 | -2 | 9 | 4 | 0
COc1ccccc1/C=N/NC(=O)c1ccc(CN2C(=O)c3cccc4cccc2c34)cc1 | 0 | 22 | -14 | -6 | 0
CCCc1c(C(=O)N/N=C/c2c(OC)ccc3ccccc23)nnn1-c1nonc1N | 31* | 0 | -4 | 3 | 0
O=C(Cc1cn(Cc2cccc(Cl)c2)c2ccccc12)N1CCCCCC1 | 17* | 24 | 13 | 4 | 0
O=C(Nc1ccc(Br)cc1)c1cccc(N2C(=O)CCC2=O)c1 | 14* | 1 | -3 | 0 | 0

Assay outcomes deposited in PubChem by several laboratories.
